Results reported in PubChem BioAssay.
Active and inactive are the calls of the source.

Experiments:
[1] = test system: PRMT1 (protein arginine N-methyltransferase 1); experiment: small molecules binding arginine methyltransferase PRMT1 – biochemical, small-molecule microarray, 635 nm fluorescence, primary screen (AID 1088); conditions: higher = more signal;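 note: binding of Prmt1 protein to compounds spotted on small-molecule microarray slides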
[2] = growth effects on S. cerevisiae YJM789 – YJM789 clinical isolate, OD600, 24 h, basal, primary screen (AID 1089); conditions: higher = more signal, called active from +8 up or from −8 down;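 note: growth of clinical yeast isolate S. cerevisiae YJM 789 seeded 1000 cells per well; test concentration not given here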
[3] = S. pombe growth modifiers, basal conditions – strain 972, OD600, 24 h, no modulator, primary screen (AID 1090);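 note: basal condition with compound alone and no growth modifier present; test concentration not given here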; conditions: S. pombe 972 growth, higher = more signal, called active from +8 up or from −8 down
[4] = budding yeast growth modifiers under rapamycin – strain BY4716, OD600, 96 h, primary screen (AID 1091); note: test concentration not given here; conditions: S. cerevisiae BY4716 + rapamycin, higher = more signal, called active from +8 up or from −8 down
[5] = biological target: Torsin-1A-interacting protein 2 (Homo sapiens) (UniProt Q8NFQ8); experiment: small molecules binding lysate-expressed LULL1 – cell lysate, human LULL1 lysate, 635/667 nm fluorescence, primary screen (AID 1092); conditions: small-molecule microarray, hLULL1 lysate binding, 635 nm fluorescence; higher = more signal;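 note: probe is lysate of COS7 cells overexpressing human LULL1; score merges per-feature 667 nm fluorescence with signal-to-noise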
[6] = optical density change of DRC41 E. coli – strain DRC41, OD650, 24 h, E. coli filamentation project, primary screen (AID 1093);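 note: MC1000 strain lacking acrAB efflux and sulA so SOS filamentation is blocked; test concentration not given here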; conditions: E. coli DRC41 growth, higher = more signal, called active from +8 up or from −8 down
[7] = probe aLefty2 binding to arrayed compounds – biochemical, biotinylated probe, 635/667 nm fluorescence, primary screen (AID 1094); conditions: small-molecule microarray, higher = more signal;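 note: score merges spot fluorescence near 667 nm with spot signal-to-noise ratio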
[8] = test system: Noggin (protein binding on small-molecule microarray); experiment: small molecules binding Noggin protein – biochemical, 635/667 nm fluorescence, primary screen (AID 1095); conditions: 635 nm fluorescence, higher = more signal;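 note: score merges 667 nm feature fluorescence with signal to noise over triplicate slides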
[9] = biological target: Neurogenic locus notch homolog protein 3 (Homo sapiens) (UniProt Q9UM47); experiment: small molecules binding NOTCH3 protein – biochemical, 635/667 nm fluorescence, primary screen (AID 1096); conditions: small-molecule microarray, 635 nm fluorescence, higher = more signal
[10] = probe aEGFR binding to arrayed compounds – biochemical, biotinylated probe, 635/667 nm fluorescence, primary screen (AID 1097); conditions: small-molecule microarray, higher = more signal;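 note: probe is a biotinylated anti-EGFR antibody binding compounds printed on slides; score combines fluorescence near 667 nm and signal to noise of each spot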

Neurogenic locus notch homolog protein 3 (Homo sapiens), sequence (Q9UM47 whole entry, looked up): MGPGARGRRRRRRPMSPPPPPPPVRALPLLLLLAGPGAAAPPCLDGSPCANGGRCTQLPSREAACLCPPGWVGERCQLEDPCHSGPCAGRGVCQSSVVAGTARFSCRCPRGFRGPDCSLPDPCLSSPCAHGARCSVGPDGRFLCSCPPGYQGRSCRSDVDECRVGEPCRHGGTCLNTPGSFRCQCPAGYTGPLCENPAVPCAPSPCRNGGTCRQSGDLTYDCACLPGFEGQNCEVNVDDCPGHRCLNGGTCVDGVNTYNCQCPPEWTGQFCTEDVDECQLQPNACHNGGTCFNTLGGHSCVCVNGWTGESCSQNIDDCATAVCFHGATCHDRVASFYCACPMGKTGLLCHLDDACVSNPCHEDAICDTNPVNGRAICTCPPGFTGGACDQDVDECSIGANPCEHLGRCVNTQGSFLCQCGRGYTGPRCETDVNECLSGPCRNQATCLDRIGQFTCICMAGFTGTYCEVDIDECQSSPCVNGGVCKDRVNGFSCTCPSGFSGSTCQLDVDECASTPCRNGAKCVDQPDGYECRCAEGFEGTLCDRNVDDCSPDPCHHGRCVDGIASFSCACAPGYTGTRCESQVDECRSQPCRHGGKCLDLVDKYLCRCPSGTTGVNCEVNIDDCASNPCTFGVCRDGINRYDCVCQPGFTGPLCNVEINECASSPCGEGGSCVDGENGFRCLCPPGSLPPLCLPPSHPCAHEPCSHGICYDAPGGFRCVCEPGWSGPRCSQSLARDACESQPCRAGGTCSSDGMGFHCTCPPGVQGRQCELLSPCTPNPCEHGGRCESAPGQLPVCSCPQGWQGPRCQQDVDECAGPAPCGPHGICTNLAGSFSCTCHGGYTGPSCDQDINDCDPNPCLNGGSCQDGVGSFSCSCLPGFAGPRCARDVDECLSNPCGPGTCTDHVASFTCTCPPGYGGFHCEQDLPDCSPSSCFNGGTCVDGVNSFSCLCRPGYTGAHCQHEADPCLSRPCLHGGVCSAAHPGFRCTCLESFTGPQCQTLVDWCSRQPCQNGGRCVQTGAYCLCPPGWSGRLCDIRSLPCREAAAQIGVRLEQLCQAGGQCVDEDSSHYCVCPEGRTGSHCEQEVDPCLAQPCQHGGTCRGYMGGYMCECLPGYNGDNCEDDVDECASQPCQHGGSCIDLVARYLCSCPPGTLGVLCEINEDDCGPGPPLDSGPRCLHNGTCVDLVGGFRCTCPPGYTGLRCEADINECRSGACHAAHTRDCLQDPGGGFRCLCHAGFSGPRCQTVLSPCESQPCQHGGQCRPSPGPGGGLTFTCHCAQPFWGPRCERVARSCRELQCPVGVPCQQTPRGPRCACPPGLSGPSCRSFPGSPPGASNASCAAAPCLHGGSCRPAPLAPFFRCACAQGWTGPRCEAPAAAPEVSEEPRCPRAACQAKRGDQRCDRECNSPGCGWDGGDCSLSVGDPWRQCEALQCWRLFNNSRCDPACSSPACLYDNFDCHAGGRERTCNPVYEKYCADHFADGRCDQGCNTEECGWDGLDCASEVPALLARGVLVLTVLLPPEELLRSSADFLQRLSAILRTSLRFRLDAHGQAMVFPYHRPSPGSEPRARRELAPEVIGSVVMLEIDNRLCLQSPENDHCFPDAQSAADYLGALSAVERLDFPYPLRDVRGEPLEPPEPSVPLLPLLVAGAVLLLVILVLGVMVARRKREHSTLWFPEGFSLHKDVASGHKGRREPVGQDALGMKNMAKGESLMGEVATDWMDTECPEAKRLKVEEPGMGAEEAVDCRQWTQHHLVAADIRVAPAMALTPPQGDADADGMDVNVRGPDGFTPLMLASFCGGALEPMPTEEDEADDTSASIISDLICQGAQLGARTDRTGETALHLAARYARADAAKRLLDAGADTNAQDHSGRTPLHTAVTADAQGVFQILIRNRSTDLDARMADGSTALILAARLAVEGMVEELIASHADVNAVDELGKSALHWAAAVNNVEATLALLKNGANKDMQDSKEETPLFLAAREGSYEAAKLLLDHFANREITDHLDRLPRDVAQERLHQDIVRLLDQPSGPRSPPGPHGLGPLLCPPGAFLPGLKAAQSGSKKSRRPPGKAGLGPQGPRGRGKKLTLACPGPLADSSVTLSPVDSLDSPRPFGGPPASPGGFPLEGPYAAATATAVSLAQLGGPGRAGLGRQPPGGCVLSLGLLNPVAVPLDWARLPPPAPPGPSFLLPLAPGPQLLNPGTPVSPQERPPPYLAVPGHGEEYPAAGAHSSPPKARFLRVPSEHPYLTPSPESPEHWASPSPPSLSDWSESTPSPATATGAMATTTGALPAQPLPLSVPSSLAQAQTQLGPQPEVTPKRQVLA
Torsin-1A-interacting protein 2 (Homo sapiens), sequence (Q8NFQ8 whole entry, looked up): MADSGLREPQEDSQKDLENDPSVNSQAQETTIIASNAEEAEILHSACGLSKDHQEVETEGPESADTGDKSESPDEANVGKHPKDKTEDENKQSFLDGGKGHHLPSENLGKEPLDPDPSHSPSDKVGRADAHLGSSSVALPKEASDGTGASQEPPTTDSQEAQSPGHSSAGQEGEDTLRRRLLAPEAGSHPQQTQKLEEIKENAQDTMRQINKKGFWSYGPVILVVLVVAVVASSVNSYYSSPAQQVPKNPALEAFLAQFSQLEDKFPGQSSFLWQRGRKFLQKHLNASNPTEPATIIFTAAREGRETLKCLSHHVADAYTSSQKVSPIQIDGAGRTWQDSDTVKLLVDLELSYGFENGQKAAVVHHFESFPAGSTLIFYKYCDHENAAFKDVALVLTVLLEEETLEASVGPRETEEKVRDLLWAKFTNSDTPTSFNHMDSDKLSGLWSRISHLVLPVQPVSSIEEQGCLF

Compound	composite z-score [1]	z-score [2]	z-score [3]	z-score [4]	composite z-score [5]	z-score [6]	composite z-score [7]	composite z-score [8]	composite z-score [9]	composite z-score [10]
CC(C)(C)N1CC=CC23O[C@@H]4C=CCOC(=O)[C@@H]4[C@H]2C(=O)N(CCCO)[C@@H]3C1=O (stereo not given in full)	-0.768	0.149 (inactive)	0.0155 (inactive)	-0.288 (inactive)	-0.558	1.27 (inactive)	-0.147	-1.62	-1.54	-0.314
CO[C@H]1O[C@H](CO)[C@@H](OC(=O)Nc2ccccc2-c2ccccc2)[C@H](OC(=O)Nc2ccc3c(c2)OCO3)[C@@H]1OC(=O)Nc1ccc2c(c1)OCO2	1.53	2.06 (inactive)	0.798 (inactive)	6.35 (inactive)	3.16	0.0976 (inactive)	-0.0269	0.91	1.07	-0.0177
O=C1C[C@]2(c3ccc([N+](=O)[O-])cc3)C(=O)N(Cc3ccccc3)c3cc(CO)ccc3[C@H]2N1CC12CC3CC(CC(C3)C1)C2	-0.404	-0.251 (inactive)	0.418 (inactive)	-1.23 (inactive)	0.258	0.64 (inactive)	-0.477	-1.43	-1.94	0.0645
C[C@H]1C2=C3C(CC[C@H]4C(OCc5ccc(F)cc5C(F)(F)F)OC[C@](C)([C@@H]34)N(C(=O)OC(C)(C)C)C2)C(CO)C1CO (stereo not given in full)	0.889	0.24 (inactive)	-3.71 (inactive)	0.0345 (inactive)	3.04	-1.5 (inactive)	0.606	-0.904	1.05	0.0149
C=CCC(OC(C)=O)[C@@H]1[C@@H](N(Cc2cc3ccccc3o2)C(=O)Cc2ccc(F)cc2)c2cc(OCCCO)ccc2N1C(=O)c1ccc2ccccc2n1 (stereo not given in full)	-0.22	-0.271 (inactive)	-0.448 (inactive)	-0.258 (inactive)	-0.136	-0.494 (inactive)	0.055	-0.145	-0.814	-0.0573
NCCCCCCNC(=O)[C@H]1C[C@H]2C(=O)N[C@@H](Cc3ccccc3)C(=O)N2[C@H]1c1ccc(O)cc1	1.11	-1.8 (inactive)	-0.599 (inactive)	-1.24 (inactive)	2.45	0.933 (inactive)	-0.0824	1.07	0.272	-0.0685
COc1ccc(C(O)C2C=CC3C(=O)N(C)C(=O)C3N2N2CCCCC2)cc1 (stereo not given)	0.973	-0.186 (inactive)	-0.275 (inactive)	-0.0667 (inactive)	2.83	-0.454 (inactive)	0.311	0.158	0.871	0.0961
COCCOC(=O)N1C(=O)[C@@]2(c3cc(C#Cc4ccc(OC)cc4)ccc31)[C@H](C(=O)NC[C@H](O)c1ccccc1)[C@H]1C(=O)O[C@H](c3ccccc3)[C@H](c3ccccc3)N1[C@@H]2c1ccc(O)cc1	1.54	0.254 (inactive)	1.06 (inactive)	1.08 (inactive)	2.49	0.394 (inactive)	-0.0159	0.793	1.05	0.268
COCCOC(=O)N1C(=O)[C@@]2(c3cc(C#CCNC(N)=O)ccc31)[C@H](C(=O)N1CCCCCCC1)[C@H]1C(=O)O[C@H](c3ccccc3)[C@H](c3ccccc3)N1[C@@H]2c1ccc(O)cc1	1.41	0.355 (inactive)	-0.216 (inactive)	0.903 (inactive)	1.66	0.0623 (inactive)	0.111	1.46	1.08	-0.0381
CCCc1cccc(=O)o1	0.804	-0.91 (inactive)	0.641 (inactive)	-0.467 (inactive)	1.17	-0.454 (inactive)	-0.0475	0.614	0.363	0.0276
O=C1OCC=C[C@H]2OC34C=CCN(c5ccc(Cl)cc5)C(=O)[C@H]3N(CCCCCO)C(=O)[C@@H]4[C@@H]12 (stereo not given in full)	-0.449	-0.984 (inactive)	-1.03 (inactive)	-0.497 (inactive)	2.58	1 (inactive)	-0.117	-1.64	-0.68	-0.208
[N-]=[N+]=NCc1ccccc1C[C@]1(C(=O)NCC(O)CO)N=C(c2ccc(OCCCO)cc2)O[C@H]1c1ccccc1CN=[N+]=[N-] (stereo not given in full)	1.56	-0.331 (inactive)	0.735 (inactive)	1.48 (inactive)	3.6	-0.172 (inactive)	0.054	-0.0965	0.624	0.306
C=CCN1C(=O)[C@@]2(O[C@@H](CCO)[C@H]([Si](C)(C)c3ccc(OC)cc3)[C@H]2C)c2cc(N3C(=O)c4ccccc4Oc4ccccc43)ccc21	0.0455	1.34 (inactive)	0.237 (inactive)	9.42 (active)	1.65	2.15 (inactive)	-0.0665	0.514	0.612	-0.135
C=C[C@@H](COC(C)=O)NS(=O)(=O)c1ccc(Br)cc1	0.317	-0.952 (inactive)	-15.7 (active)	-1.36 (inactive)	0.399	-0.819 (inactive)	-0.176	0.516	0.269	-0.157
COc1c(C)cc(-c2cc3c(c(-c4ccccc4)n2)[Si](C(C)C)(C(C)C)OC3)cc1C	-0.267	0.105 (inactive)	-0.747 (inactive)	-0.275 (inactive)	-0.495	0.346 (inactive)	0.0008	-0.24	-0.263	-0.0262
CC(C)(C)OC(=O)CC[C@@]1(C(=O)O)N=C(c2ccc(OCCCO)cc2)O[C@@H]1c1ccccc1	0.618	0.586 (inactive)	1.24 (inactive)	0.519 (inactive)	3.55	0.0219 (inactive)	0.021	-0.423	0.183	-0.0884
CCOC(=O)C[C@H]1[C@H](OC(=O)c2ccccc2-c2ccccc2)[C@@H](NC(=O)c2ccc3ccccc3n2)c2cc(OCCCO)ccc2N1C(=O)c1ccc2ccccc2n1	0.215	-0.717 (inactive)	-0.653 (inactive)	-0.299 (inactive)	0.84	0.597 (inactive)	-0.269	0.283	0.598	-0.0512
COC(=O)c1c(CC[C@@H](CO)NC(=O)N[C@H](Cn2cc(-c3ccccc3C)nn2)C(C)C)oc(C(C)=O)c1C(=O)OC	-0.469	-0.147 (inactive)	-0.644 (inactive)	0.467 (inactive)	-0.351	0.537 (inactive)	-0.29	-0.0001	-0.465	-0.218
O=c1cccc(-c2cccc(Cl)c2)o1	0.0485	-3.86 (inactive)	-4.41 (inactive)	5.45 (inactive)	0.0149	0.658 (inactive)	-0.0927	-0.162	0.136	-0.0304
NCCCCCNC(=O)[C@@H]1C[C@@H]2C(=O)N[C@@H](CCCCN)C(=O)N2[C@@H]1c1cccc(OCCO)c1	0.61	0.656 (inactive)	0.212 (inactive)	-0.0182 (inactive)	0.557	0.767 (inactive)	0.119	0.878	0.702	-0.0306
CC(C)CCC[C@@H](C)[C@H]1CC[C@@]2(C)C3=C(CC[C@]12C)[C@@]1(C)CC[C@H](OC(=O)c2ccc(Br)cc2)C(C)(C)C1CC3 (stereo not given in full)	0.739	-1.15 (inactive)	-1.28 (inactive)	-0.346 (inactive)	0.172	2.77 (inactive)	-0.0542	0.326	0.888	-0.0333
[N-]=[N+]=NCc1ccccc1C[C@@]1(C(=O)N2CCCCC2)N=C(c2ccc(OCCCO)cc2)O[C@@H]1c1ccccc1N=[N+]=[N-]	0.422	-0.64 (inactive)	0.832 (inactive)	4.02 (inactive)	1.73	1.17 (inactive)	-0.0591	0.244	0.923	0.0923
C=CCNC(=O)[C@@H]1[C@H]2C(=O)O[C@H](c3ccccc3)[C@H](c3ccccc3)N2[C@H](c2ccc(OCCO)cc2)[C@@]12C(=O)N(C(=O)OCCOC)c1ccc(C#CC3=CCCCC3)cc12	1.55	1.27 (inactive)	1.14 (inactive)	3.61 (inactive)	2.83	-0.741 (inactive)	-0.0373	0.978	1.14	0.0209
CCOC(=O)C[C@H]1[C@H](OC(=O)c2ccccc2-c2ccccc2)[C@@H](NC(=O)CC(C)C)c2cc(OCCCO)ccc2N1C(=O)c1ccc2ccccc2n1	0.0508	-0.0014 (inactive)	-0.0812 (inactive)	0.116 (inactive)	1.19	-0.64 (inactive)	-0.158	0.219	-0.0063	0.0111
COc1ccc([Si](C)(C)[C@H]2[C@H](CCn3cc([C@H](O)c4ccccc4)nn3)O[C@@]3(C(=O)N(Cc4ccc(N5CCOC5=O)cc4)c4ccccc43)[C@@H]2C)cc1	-0.562	1.75 (inactive)	1.78 (inactive)	3.45 (inactive)	-0.241	0.28 (inactive)	-0.0713	-1.49	-0.865	-0.227
O=C(CCCCCCC(=O)Nc1ccccc1)N/N=C/c1ccccc1	-0.998	0.507 (inactive)	0.0263 (inactive)	1.06 (inactive)	-0.743	0.195 (inactive)	-0.105	-0.361	-0.783	-0.117
C=CC[C@@]1(C(=O)N2CCCCC2)N=C(c2ccc(OCCCO)cc2)O[C@@H]1c1ccccc1	1.56	-2.83 (inactive)	-5.65 (inactive)	-1.18 (inactive)	3.06	0.868 (inactive)	0.361	1.14	0.5	0.0222
O=C(O)[C@]1(Cc2ccccc2)N=C(c2ccc(OCCCO)cc2)O[C@@H]1c1ccccc1	-1.27	0.624 (inactive)	-0.695 (inactive)	0.286 (inactive)	1.55	0.377 (inactive)	-0.143	-0.849	-0.786	-0.208
C=CC[C@@]1(C(=O)O)N=C(c2ccc(OCCCO)cc2)O[C@@H]1c1ccccc1	1.11	0.639 (inactive)	-2.39 (inactive)	-0.203 (inactive)	3.22	0.572 (inactive)	-0.166	-0.0356	-0.645	-0.315
